Inhibition data for 85 compounds are collected here from PubChem BioAssay AID687016 (The Scripps Research Institute Molecular Screening Center, 2013).

In all, about 370,000 compounds went through this assay and about 2,800 (0.76%) were called active. Cut-off read from the data, not from the text of the source: active = inhibition above about 21%; inactive = the rest. The sample as a whole holds a higher share of actives than the screen did.

Chain of E3 ubiquitin-protein ligase UHRF1 (Homo sapiens) (Q96T88 whole entry, looked up, the tested form may be a part): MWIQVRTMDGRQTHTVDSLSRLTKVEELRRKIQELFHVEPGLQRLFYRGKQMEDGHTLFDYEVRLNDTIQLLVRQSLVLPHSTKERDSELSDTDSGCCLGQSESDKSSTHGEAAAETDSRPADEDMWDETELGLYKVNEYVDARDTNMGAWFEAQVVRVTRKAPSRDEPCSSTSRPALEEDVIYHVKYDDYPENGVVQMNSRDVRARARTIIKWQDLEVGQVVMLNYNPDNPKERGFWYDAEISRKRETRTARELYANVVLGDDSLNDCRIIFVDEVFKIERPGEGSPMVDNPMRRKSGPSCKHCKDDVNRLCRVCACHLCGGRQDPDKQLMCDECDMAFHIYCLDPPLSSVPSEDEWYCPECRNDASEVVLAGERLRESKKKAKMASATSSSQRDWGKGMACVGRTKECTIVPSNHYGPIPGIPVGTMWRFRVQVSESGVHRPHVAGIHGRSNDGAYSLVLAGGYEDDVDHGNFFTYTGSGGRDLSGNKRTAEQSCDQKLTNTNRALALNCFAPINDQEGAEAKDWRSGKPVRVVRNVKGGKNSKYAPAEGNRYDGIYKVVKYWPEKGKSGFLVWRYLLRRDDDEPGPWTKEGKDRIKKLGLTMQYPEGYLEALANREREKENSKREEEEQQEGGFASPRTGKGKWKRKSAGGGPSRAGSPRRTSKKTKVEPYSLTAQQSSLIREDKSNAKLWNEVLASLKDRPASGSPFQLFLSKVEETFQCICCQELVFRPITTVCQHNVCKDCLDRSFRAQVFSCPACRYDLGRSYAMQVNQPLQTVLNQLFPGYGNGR

This test addresses E3 ubiquitin-protein ligase UHRF1 (Homo sapiens) (UniProt Q96T88). Kind of test: blockers of UHRF1 binding to methyl-oligo – biochemical, TR-FRET, human UHRF1, single concentration, counter-screen for MBD2 inhibitor project, primary screen (AID 687016).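 Note: UHRF1 SRA domain binding a hemimethylated CpG hairpin DNA probe; 0% = median of test compound wells and 100% = reference inhibitor.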 Particulars: UHRF1 binding to methylated oligo, at 4.4 µM, stronger effect = higher value.
On to `COC(=O)[C@]12C[C@H](CC(=O)N3CCOCC3)C(=O)N(Cc3ccc(Cl)cc3Cl)C1=C[C@H](C(C)C)O[C@@H]2C1CC1`, for which the inhibition was -0.21% (inactive).
Under `O=C(Cn1ncc2c3ccccc3n(Cc3ccccc3)c2c1=O)NCc1ccccn1` stands 0.71% (inactive); under `C[C@H]1CCC/C=C/C(=O)c2c(O)cc(O)cc2CC(=O)O1`, 0.98% (inactive).
Under `COc1ccc(Cn2cc(COC(=O)N(C)Cc3ccccc3)nn2)cc1` stands 1.11% (inactive).
Under `CC(=O)c1cc(-c2ccc3ccccc3c2)c(=O)n2c1CCC2` stands -1.09% (inactive).
In the case of `COc1ccccc1N(CC(=O)N/N=C(\C)c1ccccc1O)S(=O)(=O)c1ccc(C)cc1`, the inhibition is -1.56% (inactive).
`Cc1c(NC(=O)c2cccnc2)c(=O)n(-c2ccccc2)n1C`: the inhibition was 23.3% (active).
`C[C@H]1[C@H](NC(=O)c2cccc(N(C)C)c2)CC[C@@]23CCCN2C(=O)CCC[C@@H]13`: the inhibition is 0.44% (inactive).
Then `CN(C)Cc1cn(-c2ccc(-c3noc4c3C(=O)N(CC(=O)N3CCOCC3)CC4)cc2)nn1`, with 2.67% (inactive); and `CC(C)(C)Cc1c(C2CCCCC2)nc2ccc(Br)cn12`, with 0.2% (inactive).
Then `CCC(C)[C@@H](C(=O)OC)N(CCc1cn(Cc2ccccc2)nn1)S(=O)(=O)c1ccccc1Br` (stereo not given in full), with -0.53% (inactive); and `CCCCNS(=O)(=O)c1ccc(S(=O)(=O)n2cnc3ccccc32)cc1`, with 20.7% (active).
Under `N#Cc1ccccc1OC[C@@H](O)CN1CCC(C(O)(c2ccccc2)c2ccccc2)CC1` stands -2.62% (inactive); under `O=C(CCS(=O)(=O)c1ccc(Br)cc1)NCCc1ccc(Cl)cc1`, 0.15% (inactive); under `C=CC1=C(C(=O)O)N2C(=O)[C@@H](NC(=O)/C(=N\OCC(=O)O)c3csc(N)n3)[C@H]2SC1`, 77.4% (active).
`CC(=O)Nc1ccccc1Sc1ccc2c3c(cccc13)C(=O)N(c1ccc(C)cc1)C2=O`: the inhibition was 21.6% (active).
Under `CCOC(=O)[C@]12CCCCC/C=C\1N(Cc1ccc(OC)cc1)C(=O)[C@H]2CC(=O)N1CCOCC1` stands -3.09% (inactive); under `COc1ccc(NC2CCCN(C(=O)c3ccncc3)C2)cc1` (stereo not given), -3.03% (inactive); under `COC(=O)c1cccc(Cn2ccc3ccc(-c4ccc5ccn(C(=O)c6ccccc6C)c5c4)cc32)c1`, -1.17% (inactive).
For `COc1ccc(N2C(=O)C(CC(=O)Nc3ccccc3)N(Cc3ccc(OC)c(OC)c3)C2=O)cc1` (stereo not given), the inhibition is 1.08% (inactive).
Under `O=C(CNS(=O)(=O)c1ccccc1F)N1CCN(c2ccccn2)CC1` stands -1.25% (inactive); under `CCOc1cc(N2CCOCC2)c(OCC)cc1NC(=O)c1cc(C)nc2ccccc12`, 23.5% (active); under `Cc1cc(Br)cn2c(Cc3ccccc3C(F)(F)F)c(C3CCCCC3)nc12`, 11.3% (inactive).
Then `Cc1ccc(S(=O)(=O)N(CC(=O)NN=C2CCN(C)CC2)c2ccc(F)cc2)cc1`, with -0.56% (inactive).
Under `CCc1nc2ccccc2n(CCOCCOCCn2c(=O)c(CC)nc3ccccc32)c1=O` stands 0.72% (inactive); under `Nc1ccc2nc3c(=O)[nH]c(=S)[nH]c3nc2c1`, 29.6% (active).
On to `O=C(c1ccccc1)c1ccc(-c2ccccc2C(=O)NC2CCCCN(Cc3ccc(Cl)cc3)C2=O)cc1` (stereo not given), for which the inhibition is -0.04% (inactive).
Under `Cc1cccc(NC(=O)CSc2nnc(CCCCCNC(=O)OC(C)(C)C)o2)c1C` stands 34.9% (active).
Under `COc1ccc(-c2nn(-c3ccccc3)cc2CN2CCCO2)c(F)c1` stands -0.87% (inactive); under `CCCCNC(=O)C[C@H]1C[C@@]2(C(=O)OC)C(=C[C@H](COCc3ccccc3)O[C@@H]2C)N(Cc2ccc(Cl)cc2Cl)C1=O`, 1.55% (inactive).
On to `COc1ccc(C(=O)OCCN(C)C2CN(Cc3cn(Cc4cccc(C)c4)nn3)S(=O)(=O)C2)cc1OC` (stereo not given), for which the inhibition was 13.8% (inactive).
Then `Cc1ccc(-c2nc(C3CCCN(S(=O)(=O)c4ccc(Br)s4)C3)no2)cc1` (stereo not given), with 1.59% (inactive).
Then `O=C(Nc1cc(Cl)cc(Cl)c1)OCCN1CCCC12CCC(c1ccccc1)CC2` (stereo not given), with -2.5% (inactive).
Under `C[C@@H]1CN([C@@H](C)CO)S(=O)(=O)c2ccc(C#Cc3cccc(F)c3)cc2O[C@H]1CN(C)S(=O)(=O)c1cn(C)cn1` stands 21.5% (active).
Regarding `CCCCOCCCNC(=O)C[C@H]1C[C@@]2(C(=O)OC)C(=C[C@H](C(C)(C)C)O[C@@H]2C)N(CCc2ccc(OC)c(OC)c2)C1=O`, the inhibition was -0.73% (inactive).
For the compound `COc1ccc(-c2ccc(CN3C(CC(C)C)C(=O)N(Cc4cn(CC5CCCCC5)nn4)CCS3(=O)=O)cc2)cc1` (stereo not given), the inhibition is 1.54% (inactive).
Turning to `N[C@@H](Cc1ccccc1)C(=O)N1CCC[C@@H]1C(=O)N1CCC2CCN(S(=O)(=O)c3ccccc3)CC21` (stereo not given in full), the inhibition was 1.24% (inactive).
As for `CC(=O)Nc1nc2ncccn2c1-c1ccc(C(F)(F)F)cc1`, the inhibition is -2.41% (inactive).
Then `O=C(Nc1ccc(Br)cc1)OCCN1C(=O)CCC12CCC(c1ccccc1)CC2` (stereo not given), with -4.19% (inactive); and `C=CCN1C(=O)[C@@H](CC(=O)NCCCOCCCC)[C@]2(C(=O)OCC)CCCCC/C=C/12`, with -0.5% (inactive).
As to `CCC(CO)Nc1cccc2c1S(=O)(=O)N(Cc1cn(Cc3ccccc3C(F)(F)F)nn1)Cc1ccccc1O2` (stereo not given), the inhibition was 2.09% (inactive).
Consider `CCN(CC)CCOc1ccc2c(c1)C(=NNC(=O)c1ccccn1)c1cc(OCCN(CC)CC)ccc1-2`, for which the inhibition was 105% (active).
As for `O=C(CN1C(=O)NC2(CCCC2)C1=O)OCCOc1ccc(F)cc1`, the inhibition was 0.11% (inactive).
Under `Cc1ccc(-c2nc3ccc(Br)cn3c2Cc2ccccc2C(F)(F)F)cc1` stands 2.47% (inactive); under `COc1cc(NC(=O)C2CCCN(S(=O)(=O)c3ccc(C(C)(C)C)cc3)C2)cc(OC)c1` (stereo not given), 2.42% (inactive); under `CCC(C(=O)OC)n1cnc2scc(-c3ccc(C)cc3)c2c1=O` (stereo not given), 0.64% (inactive).
Then `CC(C)CC(COCc1ccc(Cl)cc1)N1CCN(C(=O)c2ccc(C(F)(F)F)cc2)CCC1=O` (stereo not given), with 10.1% (inactive); and `CC(=O)Nc1nonc1-c1nc2ccccc2n1Cc1ccccn1`, with 54.5% (active).
Then `CCC(O)C1CCN(Cc2cn(-c3ccc(OC)cc3)nc2-c2cccc(F)c2)CC1` (stereo not given), with 0.5% (inactive); and `CCCC[C@H](C(=O)N(CC)c1ccccc1)[C@@H](O)c1ccc2ccccc2c1`, with -2.02% (inactive); and `CCOC(=O)c1sc2nc(C)nc(SCC(N)=O)c2c1C`, with -1.2% (inactive).
Take `C=CCc1cccc2cc(C(=O)NC3CCCC3)c(=O)oc12`: the inhibition is 2.45% (inactive).
Under `N#Cc1ccccc1CN1C(=O)S/C(=C/c2cccn2-c2cccc(C(=O)O)c2)C1=O` stands 21.4% (active); under `Cc1cccc(N2CCN(Cc3c(C)n(C)n(-c4ccccc4)c3=O)CC2)c1C`, -0.95% (inactive).
Under `Cc1ccc(C(=O)Cn2cccn2)cc1` stands 5.04% (inactive); under `CCCOc1ccc(Oc2c(Cl)cnn(Cc3cccc4ccccc34)c2=O)cc1`, 2.95% (inactive); under `O=C(NC1CCCCN(Cc2ccc(Cl)cc2)C1=O)c1ccc(Br)cc1` (stereo not given), -3.02% (inactive).
Under `COc1ccc(OCC(=O)Nc2cc(C)c(Cl)cc2OC)c([N+](=O)[O-])c1` stands -2.47% (inactive).
Turning to `CCCSc1ccc([C@H]2N[C@@](Cc3ccccc3)(C(=O)OC)[C@H]3C(=O)N(C)C(=O)[C@@H]23)cc1`, the inhibition was 2.8% (inactive).
Then `O=S1(=O)c2c(cccc2N2CC[C@H](O)C2)O[C@@H]2CCN1C2`, with 1.23% (inactive); and `Cc1ccccc1Cn1c2ccccc2c2cnn(CC(=O)NCc3ccco3)c(=O)c21`, with 22.5% (active); and `O=C(NCc1cccs1)C1CCN(S(=O)(=O)c2ccccc2[N+](=O)[O-])CC1`, with 4.97% (inactive).
Under `CC(C)C(C#CC1CC1)N(Cc1ccc2c(c1)OCO2)C(N)=NC(=O)/C=C/c1cccc(C(F)(F)F)c1` (stereo not given) stands -0.23% (inactive); under `COC(=O)C(C)Oc1ccc2c(-c3cccc([N+](=O)[O-])c3)cc(=O)oc2c1` (stereo not given), -2.28% (inactive); under `O=C(COC(=O)c1cc([N+](=O)[O-])ccc1NCc1ccccc1)NC1CCCCC1`, -2.56% (inactive).
In the case of `CC(NC(=S)NC1CCCCC1)C(c1ccccc1)N1CCOCC1` (stereo not given), the inhibition was 0.56% (inactive).
Under `O=C(Nc1cccc(Cl)c1)OC1CC2CC1[C@H]1CCCCN1[C@H]2Cc1ccccc1` (stereo not given in full) stands 0.5% (inactive).
Under `CCN(CC)C(=O)Cn1cc(S(=O)(=O)CC(=O)NCc2ccc3c(c2)OCO3)c2ccccc21` stands 22.7% (active).
Take `Cc1nn(-c2ccccc2)c(-n2cccc2)c1C(=O)O`: the inhibition is 1.78% (inactive).
For the compound `CCOc1ccccc1NC(=O)C12CC3CC(C1)CC(c1ccc(C)cc1)(C3)C2`, the inhibition was 2.15% (inactive).
As to `C[C@@H]1CN([C@@H](C)CO)C(=O)c2cccc(NC(=O)Nc3cccc4ccccc34)c2O[C@H]1CN(C)S(=O)(=O)c1ccccc1F`, the inhibition is -3.8% (inactive).
Then `CC1CN(CCOc2ccccc2[N+](=O)[O-])CC(C)O1` (stereo not given), with 0.96% (inactive).
Under `CC(=O)OCCN1CCCC12CCC(c1ccccc1)CC2` (stereo not given) stands 0.81% (inactive).
In the case of `COc1ccc(NC(=O)CSc2nc3ccccc3c(=O)n2C)cc1`, the inhibition was 40.1% (active).
Turning to `Cc1ccc(Cn2cc(CN3[C@@H](CC(C)C)COc4ccc(Cl)cc4S3(=O)=O)nn2)cc1`, the inhibition was -2.98% (inactive).
Then `COC(=O)c1ccc(NC(=S)NN2CCOCC2)cc1`, with -1.42% (inactive); and `O=C(CSc1nc2ccccc2s1)NN=Cc1ccc(O)cc1O`, with -4.05% (inactive); and `CCn1c2ccccc2c2cc(NC(=O)CSc3nnc(-c4ccccc4)n3-c3ccc(C)cc3)ccc21`, with -2.76% (inactive).
Under `CCCC1CCC2(CCCN2CCOC(=O)NCc2ccccc2)CC1` (stereo not given) stands 0.86% (inactive); under `CN(C(=O)COC(=O)c1cc(-c2ccco2)nc2ccccc12)C1CCS(=O)(=O)C1` (stereo not given), 52.1% (active); under `O=C(NC1CCCC1)C1CSCCS(=O)(=O)N1Cc1ccccc1` (stereo not given), -0.6% (inactive).
For the compound `COc1ccc(CN2C(=O)N3Cc4cc(OC)ccc4C3CS2(=O)=O)cc1` (stereo not given), the inhibition is -0.8% (inactive).
Consider `COC(=O)C[C@@H]1CC[C@@H]2[C@@H](COc3ccc(NC(=O)Nc4ccc(F)c(F)c4)cc3C(=O)N2C)O1`, for which the inhibition was 0.81% (inactive).
Then `Cc1c(C(C)c2ccccc2O)[nH]c2ccccc12` (stereo not given), with -2.42% (inactive); and `O=C(Nc1c(-c2ccccc2)nc2c(Br)cc(Br)cn12)c1ccco1`, with 1.55% (inactive).
